Source: PubChem BioAssay (NCATS)
Results filed as inconclusive are left out. Entries that show only a call come without a potency. Active and inactive are the calls of the source. The call rests on the fitted dose curve; in most records, active means well fitted cell-killing curve with a large enough effect; inconclusive means small, poorly fitted or top-dose-only effect, or effect the other way; inactive means flat fitted curve, though single readings scatter.

test system: PA-1; assay: Primary qHTS to identify gynecologic anti-cancer compounds using libraries of approved drugs and bioactive compounds (AID 1345084); settings: Gynecologic cancer cell panel viability, ATPlite luminescence, 48 h; series mostly up to 57.5 µM; further: nearly all actives have a fitted effect of over 55% in size
Outline: (§1)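 Five-concentration response, 48 h; readout is ATP-driven luciferase luminescence.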
Potency means the concentration at half of the fitted maximal effect.

Compound | Potency
Cc1cc(N)c2cc(NC(=O)Nc3ccc4nc(C)cc(N)c4c3)ccc2n1 | inactive
CCCCCCC[N+](CC)(CC)CCCCc1ccc(Cl)cc1 | 4.47 µM (active)
C[n+]1c2cc(N)ccc2cc2ccc(N)cc21 (tested in a mixture with another compound) | 5.01 µM (active)
COc1ccc(OC)c(C(O)CNC(=O)CN)c1 (stereo not drawn) | inactive
Cc1c(C(C)C)c(=O)n(-c2ccccc2)n1C | inactive
N[C@H](Cc1c[nH]c2ccccc12)C(=O)O | inactive
O=C(Nc1ccc(Oc2ccc(Cl)cc2)c(Cl)c1)c1cc(I)cc(I)c1O | inactive
CCC(C(=O)OCCN(CC)CC)c1ccccc1 (stereo not drawn) | inactive
CCCN1CCCC[C@H]1C(=O)Nc1c(C)cccc1C | inactive
Oc1ccc(O)cc1 | inactive
CN1CCCC(CC2c3ccccc3Sc3ccccc32)C1 (stereo not drawn) | inactive
OC[C@H]1O[C@@H](n2cnc3c(=S)nc[nH]c32)[C@H](O)[C@@H]1O | 5.01 µM (active)
CC(C)(C)CC(C)(C)c1ccc(OCCOCC[N+](C)(C)Cc2ccccc2)cc1 | 14.1 µM (active)
C/C=C(/C(=C/C)c1ccc(O)cc1)c1ccc(O)cc1 | inactive
CCCSS/C(CCO)=C(\C)N(C=O)Cc1cnc(C)nc1N | inactive
CCCCCCCCCCCCCCCC[N+](C)(C)CC | 10 µM (active)
CC(=O)Oc1ccc(C(c2ccc(OC(C)=O)cc2)c2ccccn2)cc1 | inactive
CCCCCCCCCCCCCCCC[N+](C)(C)CCN(Cc1ccc(OC)cc1)c1ncccn1 | 15.8 µM (active)
Cc1ccc(O)c2ncccc12 | inactive
CC1=C(C(=O)O)N2C(=O)[C@@H](NC(=O)[C@H](N)c3ccc(O)cc3)[C@H]2SC1 | inactive
Nc1ccc(C(=O)Nc2ccccc2N)cc1 | 11.2 µM (active)
CCCCC(CC)CN=C(N)NC(N)=NCCCCCCN=C(N)NC(N)=NCC(CC)CCCC (stereo not drawn) | 10 µM (active)
CN(C/C=C/c1ccccc1)Cc1cccc2ccccc12 | inactive
C=C(CC)C(=O)c1ccc(OCC(=O)O)c(Cl)c1Cl | inactive
O=C1OC(c2ccc(O)cc2)(c2ccc(O)cc2)c2ccccc21 | inactive
NC(=NCCCCCCN=C(N)/N=C(\N)Nc1ccc(Cl)cc1)/N=C(\N)Nc1ccc(Cl)cc1 | 15.8 µM (active)

test system: SKOV3; assay: as above; settings: Gynecologic cancer cell panel viability, ATPlite luminescence, 48 h; series mostly up to 57.5 µM
Outline: as §1

Compound | Potency
Cc1cc(N)c2cc(NC(=O)Nc3ccc4nc(C)cc(N)c4c3)ccc2n1 | inactive
C[n+]1c2cc(N)ccc2cc2ccc(N)cc21 (tested in a mixture with another compound) | 12.6 µM (active)
COc1ccc(OC)c(C(O)CNC(=O)CN)c1 (stereo not drawn) | inactive
Cc1c(C(C)C)c(=O)n(-c2ccccc2)n1C | inactive
N[C@H](Cc1c[nH]c2ccccc12)C(=O)O | inactive
O=C(Nc1ccc(Oc2ccc(Cl)cc2)c(Cl)c1)c1cc(I)cc(I)c1O | inactive
CN(C)C(=S)SC(=S)N(C)C | 11.2 µM (active)
CCC(C(=O)OCCN(CC)CC)c1ccccc1 (stereo not drawn) | inactive
COc1cc(-c2ccc(=O)[nH]n2)ccc1OC(F)F | inactive
Oc1ccc(O)cc1 | inactive
OC[C@H]1O[C@@H](n2cnc3c(=S)nc[nH]c32)[C@H](O)[C@@H]1O | inactive
CC(C)(C)CC(C)(C)c1ccc(OCCOCC[N+](C)(C)Cc2ccccc2)cc1 | 12.6 µM (active)
CO/N=C1\CN(c2nc3c(cc2F)c(=O)c(C(=O)O)cn3C2CC2)CC1CN (stereo not drawn) | inactive
CCCSS/C(CCO)=C(\C)N(C=O)Cc1cnc(C)nc1N | inactive
CCCCCCCCCCCCCCCC[N+](C)(C)CC | 2.51 µM (active)
CC(=O)Oc1ccc(C(c2ccc(OC(C)=O)cc2)c2ccccn2)cc1 | inactive
CCCCCCCCCCCCCCCC[N+](C)(C)CCN(Cc1ccc(OC)cc1)c1ncccn1 | 20 µM (active)
Cc1ccc(O)c2ncccc12 | inactive
CC1=C(C(=O)O)N2C(=O)[C@@H](NC(=O)[C@H](N)c3ccc(O)cc3)[C@H]2SC1 | inactive
Nc1ccc(C(=O)Nc2ccccc2N)cc1 | inactive
C=C(CC)C(=O)c1ccc(OCC(=O)O)c(Cl)c1Cl | inactive

test system: Tov-21-G; assay: as above; settings: Gynecologic cancer cell panel viability, ATPlite luminescence, 48 h; series mostly up to 57.5 µM
Outline: as §1

Compound | Potency
CCCCCCC[N+](CC)(CC)CCCCc1ccc(Cl)cc1 | 20 µM (active)
C[n+]1c2cc(N)ccc2cc2ccc(N)cc21 (tested in a mixture with another compound) | 28.2 µM (active)
COc1ccc(OC)c(C(O)CNC(=O)CN)c1 (stereo not drawn) | inactive
Cc1c(C(C)C)c(=O)n(-c2ccccc2)n1C | inactive
N[C@H](Cc1c[nH]c2ccccc12)C(=O)O | inactive
O=C(Nc1ccc(Oc2ccc(Cl)cc2)c(Cl)c1)c1cc(I)cc(I)c1O | inactive
CN(C)C(=S)SC(=S)N(C)C | 8.91 µM (active)
CCOc1ccc2nc3cc(N)ccc3c(N)c2c1 | inactive
CCC(C(=O)OCCN(CC)CC)c1ccccc1 (stereo not drawn) | inactive
CCCN1CCCC[C@H]1C(=O)Nc1c(C)cccc1C | inactive
COc1cc(-c2ccc(=O)[nH]n2)ccc1OC(F)F | inactive
Oc1ccc(O)cc1 | inactive
CN1CCCC(CC2c3ccccc3Sc3ccccc32)C1 (stereo not drawn) | inactive
OC[C@H]1O[C@@H](n2cnc3c(=S)nc[nH]c32)[C@H](O)[C@@H]1O | 0.891 µM (active)
O=c1c(-c2ccccc2)c1-c1ccccc1 | inactive
CO/N=C1\CN(c2nc3c(cc2F)c(=O)c(C(=O)O)cn3C2CC2)CC1CN (stereo not drawn) | inactive
C/C=C(/C(=C/C)c1ccc(O)cc1)c1ccc(O)cc1 | inactive
CCCSS/C(CCO)=C(\C)N(C=O)Cc1cnc(C)nc1N | inactive
CCCCCCCCCCCCCCCC[N+](C)(C)CC | 10 µM (active)
Cc1ccc(O)c2ncccc12 | inactive
Cc1c(C)n(CCN(C)C)c2ccc(C(=O)OCCN(C)C)cc12 | inactive
CC1=C(C(=O)O)N2C(=O)[C@@H](NC(=O)[C@H](N)c3ccc(O)cc3)[C@H]2SC1 | inactive
CCCCC(CC)CN=C(N)NC(N)=NCCCCCCN=C(N)NC(N)=NCC(CC)CCCC (stereo not drawn) | 17.8 µM (active)
CN(C/C=C/c1ccccc1)Cc1cccc2ccccc12 | inactive
O=C1OC(c2ccc(O)cc2)(c2ccc(O)cc2)c2ccccc21 | inactive
NC(=NCCCCCCN=C(N)/N=C(\N)Nc1ccc(Cl)cc1)/N=C(\N)Nc1ccc(Cl)cc1 | inactive
